# Test results as given in PubChem BioAssay AID1159580 (chemical genetic matrix, 2015).
# Among all 5,500 compounds or so, about 2,000 (36%) were called active. Inconclusive results (about 18%) are left out. Some of the results follow. Values without a mark were called inactive. No stated cut-off is given here; in the data, active means normalized growth mostly below about 0.91 (no sharp cut-off); inconclusive means no clear call, values can overlap the other calls; inactive means mostly above about 0.92.
# Test: chemical genetic growth profiling, strain panel (AID 1159580);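 further: tested at 20 µM; growth read once vehicle control cultures reached saturation at 30 °C; 1 = growth at the plate median or of vehicle wells; lower values mean less growth of the strain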
# Details: growth OD
structure (smiles),measurement,setting,value
CCCCOC(=O)c1ccccc1C(=O)OCCCC,normalized growth,"S. cerevisiae deletion strains, locus YJR066W, strain TOR1, active compounds read low",0.92
same,normalized growth,"S. cerevisiae deletion strains, locus YJR075W, strain HOC1, active compounds read low",0.991
same,normalized growth,"S. cerevisiae deletion strains, locus YKL009W, strain mrt4, active compounds read low",0.941
same,normalized growth,"S. cerevisiae deletion strains, locus YKL068W, active compounds read low",0.977
same,normalized growth,"S. cerevisiae deletion strains, locus YKL085W, strain MDH1 (second series), active compounds read low",0.984
same,normalized growth,"S. cerevisiae deletion strains, locus YKL085W, strain MDH1, active compounds read low",0.984
same,normalized growth,"S. cerevisiae deletion strains, locus YKL160W, strain elf1, active compounds read low",0.985
same,normalized growth,"S. cerevisiae deletion strains, locus YKL190W, strain CNB1, active compounds read low",0.972
same,normalized growth,"S. cerevisiae deletion strains, locus YKR001C, strain vps1, active compounds read low",0.983
same,normalized growth,"S. cerevisiae deletion strains, locus YKR026C, strain gcn3, active compounds read low",0.986
same,normalized growth,"S. cerevisiae deletion strains, locus YKR091W, strain srl3, active compounds read low",0.982
same,normalized growth,"S. cerevisiae deletion strains, locus YLL001W, strain dnm1, active compounds read low",0.987
same,normalized growth,"S. cerevisiae deletion strains, locus YLL026W, active compounds read low",0.982
same,normalized growth,"S. cerevisiae deletion strains, locus YLL041C, strain sdh2, active compounds read low",0.975
same,normalized growth,"S. cerevisiae deletion strains, locus YLR027C, strain aat2, active compounds read low",0.974
same,normalized growth,"S. cerevisiae deletion strains, locus YLR039C, strain RIC1, active compounds read low",0.941
same,normalized growth,"S. cerevisiae deletion strains, locus YLR058C, strain SHM2, active compounds read low",0.968
same,normalized growth,"S. cerevisiae deletion strains, locus YLR102C, strain apc9, active compounds read low",0.982
same,normalized growth,"S. cerevisiae deletion strains, locus YLR113W, strain HOG1, active compounds read low",0.89
same,normalized growth,"S. cerevisiae deletion strains, locus YLR221C, strain rsa3, active compounds read low",0.957
same,normalized growth,"S. cerevisiae deletion strains, locus YLR258W, strain gsy2, active compounds read low",0.974
same,normalized growth,"S. cerevisiae deletion strains, locus YLR262C, strain YPT6 (second series), active compounds read low",0.838 (active)
same,normalized growth,"S. cerevisiae deletion strains, locus YLR262C, strain YPT6, active compounds read low",0.931
same,normalized growth,"S. cerevisiae deletion strains, locus YLR268W, strain sec22, active compounds read low",0.96
same,normalized growth,"S. cerevisiae deletion strains, locus YLR320W, strain mms22, active compounds read low",0.924
same,normalized growth,"S. cerevisiae deletion strains, locus YLR330W, strain CHS5, active compounds read low",0.977
same,normalized growth,"S. cerevisiae deletion strains, locus YLR342W, strain FKS1 (second series), active compounds read low",0.875
same,normalized growth,"S. cerevisiae deletion strains, locus YLR342W, strain FKS1, active compounds read low",0.948
same,normalized growth,"S. cerevisiae deletion strains, locus YLR357W, strain rsc2, active compounds read low",1.02
same,normalized growth,"S. cerevisiae deletion strains, locus YLR370C, strain arc18, active compounds read low",0.99
same,normalized growth,"S. cerevisiae deletion strains, locus YLR371W, strain rom2, active compounds read low",0.974
same,normalized growth,"S. cerevisiae deletion strains, locus YLR384C, strain iki3, active compounds read low",0.99
same,normalized growth,"S. cerevisiae deletion strains, locus YLR418C, strain cdc73, active compounds read low",0.978
same,normalized growth,"S. cerevisiae deletion strains, locus YML016C, strain PPZ1, active compounds read low",0.992
same,normalized growth,"S. cerevisiae deletion strains, locus YML032C, strain rad52, active compounds read low",0.982
same,normalized growth,"S. cerevisiae deletion strains, locus YML120C, strain ndi1, active compounds read low",0.983
same,normalized growth,"S. cerevisiae deletion strains, locus YML124C, strain tub3, active compounds read low",0.975
same,normalized growth,"S. cerevisiae deletion strains, locus YMR058W, strain fet3, active compounds read low",0.992
same,normalized growth,"S. cerevisiae deletion strains, locus YMR078C, strain ctf18, active compounds read low",0.979
same,normalized growth,"S. cerevisiae deletion strains, locus YMR125W, strain sto1, active compounds read low",0.969
same,normalized growth,"S. cerevisiae deletion strains, locus YMR129W, active compounds read low",0.98
same,normalized growth,"S. cerevisiae deletion strains, locus YMR205C, strain PFK2, active compounds read low",0.949
same,normalized growth,"S. cerevisiae deletion strains, locus YMR223W, strain ubp8, active compounds read low",0.975
same,normalized growth,"S. cerevisiae deletion strains, locus YMR231W, strain pep5, active compounds read low",0.996
same,normalized growth,"S. cerevisiae deletion strains, locus YMR263W, strain SAP30, active compounds read low",0.977
same,normalized growth,"S. cerevisiae deletion strains, locus YMR307W, strain GAS1, active compounds read low",0.713
same,normalized growth,"S. cerevisiae deletion strains, locus YNL067W, strain RPL9B, active compounds read low",0.979
same,normalized growth,"S. cerevisiae deletion strains, locus YNL071W, strain lat1, active compounds read low",0.944
same,normalized growth,"S. cerevisiae deletion strains, locus YNL128W, strain TEP1, active compounds read low",0.98
same,normalized growth,"S. cerevisiae deletion strains, locus YNL153C, strain GIM3, active compounds read low",0.998
same,normalized growth,"S. cerevisiae deletion strains, locus YNL183C, strain NPR1, active compounds read low",0.911
same,normalized growth,"S. cerevisiae deletion strains, locus YNL209W, strain ssb2, active compounds read low",0.99
same,normalized growth,"S. cerevisiae deletion strains, locus YNL233W, strain BNI4, active compounds read low",0.994
same,normalized growth,"S. cerevisiae deletion strains, locus YNL248C, strain rpa49, active compounds read low",0.987
same,normalized growth,"S. cerevisiae deletion strains, locus YNL250W, strain rad50, active compounds read low",0.961
same,normalized growth,"S. cerevisiae deletion strains, locus YNL271C, strain bni1, active compounds read low",0.978
same,normalized growth,"S. cerevisiae deletion strains, locus YNL298W, strain CLA4, active compounds read low",0.966
same,normalized growth,"S. cerevisiae deletion strains, locus YNL307C, strain MCK1, active compounds read low",0.952
same,normalized growth,"S. cerevisiae deletion strains, locus YNL322C, strain KRE1 (second series), active compounds read low",0.981
same,normalized growth,"S. cerevisiae deletion strains, locus YNL322C, strain KRE1, active compounds read low",0.978
same,normalized growth,"S. cerevisiae deletion strains, locus YNR049C, strain mso1, active compounds read low",0.976
same,normalized growth,"S. cerevisiae deletion strains, locus YNR052C, strain pop2, active compounds read low",0.971
same,normalized growth,"S. cerevisiae deletion strains, locus YOL006C, strain TOP1, active compounds read low",0.94
same,normalized growth,"S. cerevisiae deletion strains, locus YOL012C, strain htz1",0.914
same,normalized growth,"S. cerevisiae deletion strains, locus YOL147C, strain pex11, active compounds read low",0.976
same,normalized growth,"S. cerevisiae deletion strains, locus YOR001W, strain rrp6, active compounds read low",0.979
same,normalized growth,"S. cerevisiae deletion strains, locus YOR061W, strain CKA2, active compounds read low",0.984
same,normalized growth,"S. cerevisiae deletion strains, locus YOR069W, strain VPS5, active compounds read low",0.977
same,normalized growth,"S. cerevisiae deletion strains, locus YOR070C, strain gyp1, active compounds read low",0.983
same,normalized growth,"S. cerevisiae deletion strains, locus YOR080W, strain dia2, active compounds read low",0.99
same,normalized growth,"S. cerevisiae deletion strains, locus YOR083W, strain WHI5, active compounds read low",0.98
same,normalized growth,"S. cerevisiae deletion strains, locus YOR106W, strain vam3, active compounds read low",0.916
same,normalized growth,"S. cerevisiae deletion strains, locus YOR136W, strain idh2, active compounds read low",0.988
same,normalized growth,"S. cerevisiae deletion strains, locus YOR144C, strain elg1, active compounds read low",0.973
same,normalized growth,"S. cerevisiae deletion strains, locus YOR184W, strain ser1, active compounds read low",0.943
same,normalized growth,"S. cerevisiae deletion strains, locus YOR231W, strain MKK1, active compounds read low",0.945
same,normalized growth,"S. cerevisiae deletion strains, locus YOR265W, strain rbl2, active compounds read low",0.986
same,normalized growth,"S. cerevisiae deletion strains, locus YOR270C, strain vph1, active compounds read low",0.846
same,normalized growth,"S. cerevisiae deletion strains, locus YOR290C, strain snf2, active compounds read low",0.975
same,normalized growth,"S. cerevisiae deletion strains, locus YOR316C, strain cot1, active compounds read low",0.977
same,normalized growth,"S. cerevisiae deletion strains, locus YPL055C, strain LGE1, active compounds read low",0.967
same,normalized growth,"S. cerevisiae deletion strains, locus YPL078C, strain atp4, active compounds read low",0.98
same,normalized growth,"S. cerevisiae deletion strains, locus YPL106C, strain sse1, active compounds read low",1.02
same,normalized growth,"S. cerevisiae deletion strains, locus YPL240C, strain hsp82, active compounds read low",0.969
same,normalized growth,"S. cerevisiae deletion strains, locus YPL241C, strain CIN2, active compounds read low",0.976
same,normalized growth,"S. cerevisiae deletion strains, locus YPL256C, strain CLN2, active compounds read low",0.973
same,normalized growth,"S. cerevisiae deletion strains, locus YPR119W, strain clb2, active compounds read low",0.974
same,normalized growth,"S. cerevisiae deletion strains, locus YPR141C, strain kar3, active compounds read low",0.978
same,normalized growth,"S. cerevisiae deletion strains, locus YPR163C, strain tif3, active compounds read low",0.97
same,normalized growth,"S. cerevisiae deletion strains, locus YPR167C, strain met16, active compounds read low",0.984
same,normalized growth,"S. cerevisiae deletion strains, strain wtn01, active compounds read low",0.965
same,normalized growth,"S. cerevisiae strains, strain wild type, active compounds read low",0.987
